Measurements published in the supplement of paper PMC9262897, “Low-cost anti-mycobacterial drug discovery using engineered E. coli” (Nature Communications, 2022).
Structures can show the parent of a compound that is named as a salt. ± gives the standard deviation of the averaged measurements.

Test system: E. coli TESEC Mtb Alr
Assay: growth (OD600 after 10 h); higher = more growth (less inhibition)
Conditions: compound 0.1 mM
Method: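 TESEC Mtb Alr E. coli, or the Alr+ wild-type control, in 384-well plates with Prestwick library compounds at 0.1 mM and 1% DMSO, across arabinose induction levels of 1E3 to 1E7 nM. Growth is read as OD600 after 10 h at 37 °C in triplicate biological replicates.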

[1] = arabinose 1000 nM, raw OD600 reference: median of DMSO wells 0.294, cell-free background 0.041
[2] = arabinose 10000 nM, raw OD600 reference: median of DMSO wells 0.264, cell-free background 0.041
[3] = arabinose 100000 nM, raw OD600 reference: median of DMSO wells 0.201, cell-free background 0.041
[4] = arabinose 1000000 nM, raw OD600 reference: median of DMSO wells 0.193, cell-free background 0.041
[5] = arabinose 10000000 nM, raw OD600 reference: median of DMSO wells 0.146, cell-free background 0.041

## Cc1c(Cl)cccc1Nc1ncccc1C(=O)O [Clonixin Lysinate]
[1]
  growth: 0.207 ± 0.0063
[2]
  growth: 0.155 ± 0.0017
[3]
  growth: 0.173 ± 0.0047
[4]
  growth: 0.0952 ± 0.0017
[5]
  growth: 0.15 ± 0.0047

## COCCc1ccc(OCC(O)CNC(C)C)cc1 (racemic) [Metoprolol-(+,-) (+)-tartrate salt]
[1]
  growth: 0.306 ± 0.018
[2]
  growth: 0.266 ± 0.014
[3]
  growth: 0.203 ± 0.013
[4]
  growth: 0.199 ± 0.0081
[5]
  growth: 0.141 ± 0.0035

## COc1cc(NC(C)CCCN)c2ncccc2c1 (stereo not given) [Primaquine diphosphate]
[1]
  growth: 0.0463 ± 0.00081
[2]
  growth: 0.04143 ± 0.00031
[3]
  growth: 0.0508 ± 0.0023
[4]
  growth: 0.043 ± 0.00026
[5]
  growth: 0.0577 ± 0.0019

## CCC[C@@H]1C[C@@H](C(=O)N[C@@H]([C@H]2O[C@H](SC)[C@H](O)[C@@H](O)[C@H]2O)[C@H](C)Cl)N(C)C1 [Clindamycin hydrochloride]
[1]
  growth: 0.048 ± 0.0007
[2]
  growth: 0.04127 ± 0.0004
[3]
  growth: 0.0497 ± 0.00055
[4]
  growth: 0.04133 ± 0.00032
[5]
  growth: 0.0496 ± 0.00085

## Cc1c(-c2ccccc2)oc2c(C(=O)OCCN3CCCCC3)cccc2c1=O [Flavoxate hydrochloride]
[1]
  growth: 0.171 ± 0.0084
[2]
  growth: 0.248 ± 0.0097
[3]
  growth: 0.145 ± 0.0026
[4]
  growth: 0.105 ± 0.0025
[5]
  growth: 0.139 ± 0.0023

## NC[C@@H]1O[C@H](O[C@H]2[C@@H](O)[C@H](O[C@@H]3[C@@H](O)[C@H](N)C[C@H](N)[C@H]3O[C@H]3O[C@H](CN)[C@@H](O)[C@H](O)[C@H]3N)O[C@@H]2CO)[C@H](N)[C@@H](O)[C@@H]1O [Neomycin sulfate]
[1]
  growth: 0.305 ± 0.009
[2]
  growth: 0.287 ± 0.0035
[3]
  growth: 0.219 ± 0.015
[4]
  growth: 0.19 ± 0.005
[5]
  growth: 0.163 ± 0.0028

## C[C@]12CC[C@@H]3c4ccc(O)cc4CC[C@H]3[C@@H]1CC[C@@H]2O [Estradiol-17 beta]
[1]
  growth: 0.118 ± 0.052
[2]
  growth: 0.214 ± 0.0069
[3]
  growth: 0.157 ± 0.011
[4]
  growth: 0.129 ± 0.0023
[5]
  growth: 0.141 ± 0.0021

## CCn1cc(C(=O)O)c(=O)c2cc(F)c(N3CCNCC3)cc21 [Norfloxacin]
[1]
  growth: 0.0427 ± 0.00078
[2]
  growth: 0.0398 ± 0.00098
[3]
  growth: 0.0437 ± 0.00036
[4]
  growth: 0.0398 ± 0.0006
[5]
  growth: 0.0437 ± 0.00035
